{
  "source": "PubChem BioAssay AID1745846",
  "about": "(National Center for Advancing Translational Sciences (NCATS), 2022)",
  "note": "The campaign covered roughly 1,400 compounds. About 30 (2%) were called active. Not shown: some 15% with an inconclusive outcome. The full list was thinned out, with actives kept by preference. Values without a mark were called inactive. Calls follow the shape of the dose curve; as a rule, active = well fitted inhibition curve with a large enough effect; inconclusive = small, poorly fitted or top-dose-only effect; inactive = flat fitted curve, though single readings scatter. % is scaled to controls: 0 for no effect and ±100 for the full control effect; potency is read from the fitted curve at half-maximal effect.",
  "data": [
    {"test": "Firefly Luciferase Counterscreen for Inhibitors of ATXN expression", "conditions": "luminescence; series mostly up to 57.5 µM; activity change, negative = inhibition: at the top concentration", "text": "University of Utah School of Medicine, Salt Lake City, Utah\nSpinocerebellar ataxia type 2 (SCA2) is a multisystem neurodegenerative disease caused by a dominantly acting mutation leading to expansion of a polyQ domain in the ataxin-2 protein (ATXN2). SCA2 patients develop progressive ataxia and later lose function in other neuronal systems. Prominent parkinsonian signs develop in some patients. Like many neurodegenerative disorders, no symptomatic or disease-modifying treatments are known.\nThe primary objective of the proposed research is to identify compounds inhibiting ATXN2 expression and to test them for efficacy in SCA2 mouse models. We have developed a cell-based assay paired with an in vivo mouse model using identical luciferase expression constructs. This approach takes advantage of an ATXN2-luciferase transgene, with the luciferase gene flanked by the upstream and downstream portions of the ATXN2 gene. Here we describe a 5-7 dose quantitative high thoroughput screen (qHTS) for compounds lowering ATXN2 expression. We screened the NIH Molecular Libraries Small Molecule Repository (MLSMR) and NCGC's mechanistically annotated (MIPE) and drug repurposing (NPC) collections of compounds for lowering expression of an ATXN2-luciferase reporter in HEK-293 cells. The assay is a multiplexed cell viability assay to ensure target reduction in the absence of cytotoxicity. Secondary qHTS assays included a CMV-luciferase reporter expressed in HEK-293 cells as well as a biochemical assay using recombinant luciferase to detect inhibitors of the reporter enzyme. Compounds that inhibit ATXN2 expression but is not cytotoxic were selected for confirmatory and secondary screens.\nPROTOCOL TABLE (as described by Inglese J, Shamu CE and Guy RK. 2007)\nSEQUENCE No. (e.g., 1, 2, 3, etc.); […] (e.g., Cells, Incubation, Reagent, etc.); VALUE; DESCRIPTION.\n2; Compounds; 23 nL; Kalypsis pintool (Wako USA) equipped with a 1536-well pin head.\n3; Enzyme; 1 uL; recombinant firefly luciferase (prepared in 50 mM Tris HCl pH7.5, 10 mM MgCl2, 0.05% BSA, 0.01% Tween20) at final concentration of 10 nM. Wells containing buffer only were used as control (set as 100% inhibition when normalizing data).\n4; Incubation; 10 min; room temperature.\n5; Detection; Luminescence; Viewlux plate reader (PerkinElmer).\nNOTES (numbers refer to Sequence numbers above)\n1. Luciferase substrate is added to 1536 well, Greiner white assay plate. Evaporation was prevented by covering assay plates with metal lids containing holes to allow gas diffusion.\n2. Compounds were added in a dose response manner with the final concentrations of 57, 11.4, 2.28, 0.46, 0.091, 0.018, 0.0037 uM. Vehicle-only plates, with DMSO being pin-transferred to columns 5-48, were inserted uniformly at the beginning and the end of each library to monitor and record any shifts in assay performance.\n3. Recombinant firefly luciferase (10 nM final concentration) is added to the assay plate.\n5. End-point luminescence is then measured on the Viewlux (PerkinElmer) imager equipped with a clear emission filter using a 2 sec exposure.\nInglese J, Shamu CE and Guy RK, Reporting data from high throughput screening of small molecule libraries, Nature Chemical Biology, 2007, 3(8): 438-441. doi.org/10.1038/nchembio0807-438.", "units": {"activity change, negative = inhibition": "%"}, "values": [
      {"smiles": "Cc1ccc(Cl)cc1N1CCN(C(=O)CCS(=O)(=O)c2ccc3c(c2)NC(=O)CO3)CC1", "activity change, negative = inhibition": 2.23},
      {"smiles": "CC(C)c1ccc(S(=O)(=O)c2cc3cc(Br)ccc3oc2=O)cc1", "activity change, negative = inhibition": 2.64},
      {"smiles": "Cc1ccc(/C=C2/CNC/C(=C/c3ccc(C)cc3)C2=O)cc1", "activity change, negative = inhibition": -13},
      {"smiles": "COc1cccc(NC(=S)/C(=C(\\[O-])c2cc(C)n(-c3ccccc3F)c2C)[n+]2ccc(N(C)C)cc2)c1", "Potency": "15.8 µM (active)"},
      {"smiles": "COc1ccc(C(=O)Nn2c(SCC(=O)c3ccccc3)nc3ccccc3c2=O)cc1", "Potency": "7.08 µM (active)"},
      {"smiles": "COc1ccc(CC(N)c2csc(NC(=O)c3cccc(OC(F)(F)F)c3)n2)cc1", "note": "(stereo unspecified)", "activity change, negative = inhibition": -2.7},
      {"smiles": "COc1cc(C(=O)NC(=S)NNC(=O)c2cnccn2)cc(OC)c1OC", "activity change, negative = inhibition": -7.31},
      {"smiles": "O=C1c2cccc3cc([N+](=O)[O-])cc(c23)C(=O)N1CCN1CCCC1", "activity change, negative = inhibition": 1.39},
      {"smiles": "CC(NC1=CC(=O)c2cccnc2C1=O)C(O)c1ccccc1", "note": "(stereo unspecified)", "activity change, negative = inhibition": -12.2},
      {"smiles": "Oc1ccc(N2CCN(c3ccnc4cc(Cl)ccc34)CC2)cc1", "activity change, negative = inhibition": -6.51},
      {"smiles": "COc1ccc(S(=O)(=O)Nc2ccc(F)cc2)cc1N(C)S(=O)(=O)c1ccc(Cl)cc1", "activity change, negative = inhibition": -4.61},
      {"smiles": "Cn1ncc2c(N3CCN(c4ccc(Cl)c(Cl)c4)CC3)ncnc21", "activity change, negative = inhibition": -0.373},
      {"smiles": "CC1C(=O)C(C)C(c2cc(Br)ccc2O)NC1c1cc(Br)ccc1O", "note": "(stereo unspecified)", "activity change, negative = inhibition": -3.17},
      {"smiles": "COc1ccccc1NC(=O)CSc1n[nH]c(-c2ccccn2)n1", "activity change, negative = inhibition": -9.45},
      {"smiles": "CN1CCC(N(C)S(=O)(=O)c2ccc(NC(=O)COc3ccc(Br)cc3Cl)cc2)CC1", "activity change, negative = inhibition": -14.6},
      {"smiles": "COc1ccc(Nc2c3ccccc3nc3ccccc23)cc1", "activity change, negative = inhibition": -2.82},
      {"smiles": "CCn1cc(Cl)c(C(=O)N2N=C(c3ccc4ccccc4c3)CC2c2ccccc2O)n1", "note": "(stereo unspecified)", "activity change, negative = inhibition": -3.47},
      {"smiles": "OC[C@@H]1CN(Cc2ccc(-c3ccccc3)cc2)C[C@H](n2cnc3c(Nc4ccccc4)ncnc32)O1", "activity change, negative = inhibition": 1.15},
      {"smiles": "CS(=O)(=O)c1ccc(Nc2nc(C(N)Cc3ccc(Cl)cc3)cs2)cc1", "note": "(stereo unspecified)", "activity change, negative = inhibition": 0.635},
      {"smiles": "C/C(=N\\NC(=O)Cc1ccc(Cl)cc1)c1ccccc1O", "activity change, negative = inhibition": -5.39},
      {"smiles": "Cc1ccc(NC(=O)CN2C(=O)c3ccccc3S2(=O)=O)cc1C", "activity change, negative = inhibition": -22.2},
      {"smiles": "COc1ccc(C(NC(=O)c2cccnc2)c2cc(Cl)c3cccnc3c2O)cc1OC", "note": "(stereo unspecified)", "activity change, negative = inhibition": -10.1},
      {"smiles": "CC(C)Nc1nc(NCCOc2ccccc2)c2sccc2n1", "activity change, negative = inhibition": 0.974},
      {"smiles": "CC1(C)C(C=C(Cl)Cl)C1C(=O)Nc1ccc([N+](=O)[O-])cc1", "note": "(stereo unspecified)", "activity change, negative = inhibition": -1},
      {"smiles": "Cc1cc([N+](=O)[O-])nn1Cc1ccc(C(=O)N/N=C/c2ccc(O)cc2O)cc1", "activity change, negative = inhibition": 6.39},
      {"smiles": "CC(=O)Nc1cccc(-c2ccnc3c2CC(C)(C(=O)Nc2ccc(Cl)cc2)O3)c1", "note": "(stereo unspecified)", "activity change, negative = inhibition": -2.94},
      {"smiles": "S=C(Nc1cc(Cl)ccc1Oc1ccccc1)N1CCN(c2ccccn2)CC1", "activity change, negative = inhibition": -1.6},
      {"smiles": "C/C(=C\\C(=O)c1ccc(Br)cc1)NNC(=O)c1ccc(O)cc1", "activity change, negative = inhibition": 2.14},
      {"smiles": "CC1CCCN(c2ncnc3c2cnn3-c2ccc(Cl)cc2)C1", "note": "(stereo unspecified)", "Potency": "0.0891 µM (active)"},
      {"smiles": "COc1ccc(-c2cc(C3CCN(c4ccc(C(C)=O)cc4[N+](=O)[O-])CC3)[nH]n2)cc1", "activity change, negative = inhibition": -6.65},
      {"smiles": "COc1ccccc1N(CC(=O)N/N=C/c1c(O)ccc2ccccc12)S(C)(=O)=O", "activity change, negative = inhibition": -10.5}
    ]}
  ]
}
